Measurements published in PubChem BioAssay (NCI).
The panel holds about 83,000 compounds, 20% with a hit somewhere; the sample as a whole holds those more often.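 The endpoint reported here, percent growth, reads 100 for growth as untreated, 0 for no net growth and -100 for all cells dead.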 A number with no mark means an inactive call. Activity calls are given as the source filed them. The calls were made as follows: active = growth percent below 10; inactive = the rest.

How the values were obtained:
Assay in all cases: NCI-60 one-dose screen, 48 h (100 = growth as untreated, 0 = no growth, -100 = all killed)
Conditions in all cases: 10 µM unless noted
NCI-H23 lung = tested on: NCI-H23 lung
NCI-H226 lung = tested on: NCI-H226 lung
NCI-H322M lung = tested on: NCI-H322M lung
HOP-62 NSCLC = tested on: HOP-62 NSCLC
NCI-H460 lung = tested on: NCI-H460 lung
NCI-H522 lung = tested on: NCI-H522 lung
A549/ATCC NSCLC = tested on: A549/ATCC NSCLC
786-0 renal = tested on: 786-0 renal
COLO 205 colon = tested on: COLO 205 colon
DU-145 prostate = tested on: DU-145 prostate
K-562 leukemia = tested on: K-562 leukemia
MALME-3M melanoma = tested on: MALME-3M melanoma
MDA-MB-231 breast = tested on: MDA-MB-231 breast
RXF 393 renal = tested on: RXF 393 renal
SF-268 CNS = tested on: SF-268 CNS
SF-295 CNS = tested on: SF-295 CNS
SF-539 CNS = tested on: SF-539 CNS
UACC-257 melanoma = tested on: UACC-257 melanoma
M14 melanoma = tested on: M14 melanoma

Row | Compound | growth (NCI-H23 lung) | growth (NCI-H226 lung) | growth (NCI-H322M lung) [%] | growth (HOP-62 NSCLC) | growth (NCI-H460 lung) | growth (NCI-H522 lung) | growth (A549/ATCC NSCLC) [%] | growth (786-0 renal) | growth (COLO 205 colon) | growth (DU-145 prostate) | growth (K-562 leukemia) | growth (MALME-3M melanoma) | growth (MDA-MB-231 breast) [%] | growth (RXF 393 renal) | growth (SF-268 CNS) | growth (SF-295 CNS) | growth (SF-539 CNS) | growth (UACC-257 melanoma) [%] | growth (M14 melanoma)
1 | CC(C)(C)[Si](C)(C)OC1[C@@H](CNC(N)=O)O[C@@H](n2cnc3c(NC(=O)Nc4ccccc4)ncnc32)[C@H]1O[Si](C)(C)C(C)(C)C (stereo partly drawn) | 62.4% | 75.9% | 119 | 78.1% | 5.08% (active) | 63.8% | 37.6 | 58.8% | 9.85% (active) | 72.6% | 35.2% | 75.4% | 77.9 | 6.77% (active) | 48.3% | 64.7% | 68.1% | 78.6 | 54.3%
2 | O=C1Nc2ccc(Cl)cc2/C1=C\c1c(-c2ccc(F)cc2)nc2ccccn12 | -20.1% (active) | -30.8% (active) | 43.6 | -10.3% (active) | 6.88% (active) | 11.4% | 23.7 | 24.6% | 45.7% | -19% (active) | -39.5% (active) | 16.6% | 45.9 | -13.4% (active) | 5.15% (active) | -41% (active) | -31.2% (active) | 75.6 | -9.52% (active)
3 | COc1cc(C)c(Cl)cc1C1=NN(c2ccc(S(N)(=O)=O)cc2)C(/C=C/c2ccccc2)C1 (stereo not drawn) | 50.5% | 31.9% | 107 | 59.7% | 26.8% | 27% | 34 | 63.4% | 38.3% | 82.6% | 23.1% | 85.6% | 88.4 | 58% | 70.2% | 63.7% | 103% | 83.4 | 72.2%
4 | CC(=O)N1N=C(C2C(=O)N(C)C(=O)N(C)C2=O)CC1c1ccccc1C(=O)O (stereo not drawn) | 98.3% | 108% | 97.1 | 97.2% | 104% | 83.3% | 98.4 | 98.2% | 108% | 103% | 87.5% | 104% | 104 | 104% | 96.7% | 112% | 104% | 95.7 | 96.7%
5 | CCN1C(=O)N(CC)C2C1NN=c1s/c(=C\c3ccc(Br)cc3)c(=O)n12 (stereo not drawn) | 29.2% | 50.7% | 45.5 | 23.8% | 7.34% (active) | -49.9% (active) | 19.7 | 23.6% | -34.6% (active) | 6.46% (active) | 4.55% (active) | 52.2% | 25.9 | 40.5% | 36.1% | 17.4% | -5.08% (active) | 23.5 | 7.42% (active)
6 | Nc1c(C(=O)Nc2cccc(Cl)c2)sc2nc3c(cc12)C(=O)CCC3 | 38% | 57.9% | 71.8 | 47% | 10.3% | 14.6% | 28.2 | 47.7% | 10.2% | 11.6% | 22.8% | 49.7% | 43.9 | 25.9% | 63.1% | -20.2% (active) | 27.3% | 68.9 | 26.9%
7 | Cc1cc([N+](=O)[O-])c(C)cc1N | 103% | 101% | 107 | 103% | 109% | 77.5% | 104 | 103% | 121% | 115% | 100% | 104% | 90.3 | 105% | 105% | 109% | 105% | 109 | 104%
8 | COc1cc2ncnc(Nc3ccc(S(=O)(=O)Nc4cc(C)on4)cc3)c2cc1OCCCN1CCN(c2ccc([N+](=O)[O-])cc2)CC1 | 103% | 107% | 103 | 106% | 110% | 94.7% | 106 | 109% | 105% | 112% | 120% | 104% | 97.9 | 115% | 102% | 109% | 102% | 107 | 98.4%
9 | C#C[C@]1(O)CC[C@H]2[C@@H]3CC=C4c5sc(-c6cccc(Br)c6)nc5CC[C@]4(C)[C@H]3CC[C@@]21C | 82.9% | 97.9% | 73.5 | 91.5% | 78.1% | 62.3% | 81.2 | 51.9% | 118% | 88.6% | 6.54% (active) | 100% | 79.9 | 37.3% | 72.4% | 55.5% | 37.6% | 80.7 | 69.3%
10 | COc1ccc(C(=O)O)cc1.[Ag] | 103% | 101% | 102 | 113% | 87.1% | 11.8% | 93.4 | 107% | 61.8% | 106% | -27.4% (active) | -51.3% (active) | 103 | 100% | 97% | 114% | 94.9% | 94.9 | 106%
11 | C[Si](C)(C)C(c1ccccc1)c1ccccc1 | 99.5% | 113% | 105 | 105% | 106% | 98.2% | 91.1 | 110% | 105% | 102% | 86.7% | 90.2% | 123 | 126% | 104% | 109% | 111% | 109 | 108%
12 | O=[N+]([O-])c1ccc(SSc2ccc([N+](=O)[O-])cc2Cl)c(Cl)c1 | 89% | 87.5% | 98.2 | 112% | 92.2% | 85.1% | 96.3 | 102% | 127% | 99.5% | 77.8% | 90.8% | 78.2 | 120% | 103% | 97.2% | 119% | 118 | 103%
13 | CC(C)CCSc1nc(Nc2ccccc2)c(C#N)c(-c2ccc(F)cc2)n1 | 74.4% | 90.7% | 49.8 | 56.5% | 6.55% (active) | 61% | 25.3 | -9.8% (active) | 18.6% | 82.3% | 38.8% | 68.4% | 46.2 | 82% | 79.1% | 34.5% | 52.7% | 52.7 | 70.1%
14 | Cc1[nH]c2ccccc2c1C1=CC(=O)C=CC1=O | 92.8% | 94.2% | 120 | 94.7% | 111% | -24.4% (active) | 93.2 | 84.3% | 55.7% | 103% | 33.4% | 123% | 87.7 | 115% | 83.7% | 127% | 79.1% | 91.6 | 79.4%
15 | NC(=S)N1N=C(c2ccc(Cl)cc2)CC1c1cc2ccccc2[nH]c1=O (stereo not drawn) | 105% | 113% | 97.2 | 102% | 108% | 84.2% | 110 | 98% | 115% | 118% | 112% | 93.8% | 109 | 123% | 112% | 108% | 106% | 111 | 111%
16 | C=C(COC(C)=O)[C@H]1CC/C(C)=C/CC/C(C)=C/CC[C@@]2(C)O[C@H]2C1 | 106% | 108% | 102 | 107% | 106% | 95.3% | 105 | 96% | 148% | 109% | 100% | 93.5% | 107 | 112% | 97.2% | 110% | 114% | 100 | 106%
17 | CCN(CC)CCNC(=O)n1cc(-c2ccncc2)c(-c2cc(Cl)cc(OC)c2)n1 | 80.1% | 38.7% | 114 | 35.9% | 97.9% | 92.3% | 49.5 | 71.5% | 46.2% | 81.3% | 66.7% | 111% | 82.8 | 61.8% | 73.9% | 80.3% | 44% | 89.4 | 108%
